Screening data as filed in PubChem.
EPAC2 ag: qHTS for Agonist of cAMP-regulated guanine nucleotide exchange factor 4 (EPAC2): primary screen | 360,000 compounds, 0.079% hits | EPAC2 activation, biochemical qHTS; response scale: 100% = 6.5 mM cAMP response | Potency, µM (highest dose often 154 µM), for inactives: at the top dose activation, hits mostly activators | AID 720711, 2013; also: potency is read from the fitted curve at half-maximal effect; nearly all actives have a fitted effect of over 50% in size
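Nucleotide exchange monitored as fluorescence drop when BODIPY-GDP leaves Rap1B. Reaction: 100 nM EPAC2, 250 nM RAP1B-BODIPY-GDP, 50 uM GDP, room temperature, kinetic read over 30 min. Activity expressed relative to 6.5 mM cAMP.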
TSHR antag: Antagonists of the Thyroid Stimulating Hormone Receptor: HTS campaign; Thyrotropin receptor (Homo sapiens), P16473; 330,000 compounds, 0.2% hits; activity change, negative = inhibition, % at 11.5 µM; TSHR-expressing cells, TSH-stimulated cAMP HTRF, 2 h; hits give low values;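 active = activity change below a set negative limit, meaning inhibition stronger than a set level, cut at about -70% in these data; inconclusive = activity change between two set negative limits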; also: % is scaled to controls: 0 for no effect and ±100 for the full control effect
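Freshly harvested TSHR cells receive pin-tooled compound, then EC80 TSH at 4nM final. After 2 hours at 37 deg C, antibody in lysis buffer and cAMP-d2 are added; 30 minutes at ambient temperature precede the HTRF read.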
PTHR1 agonist: qHTS for PTHR1 Agonists: Primary Screen | Parathyroid hormone/parathyroid hormone-related peptide receptor (Homo sapiens), Q03431 | HEK293 GP2 PTHR1 cells, GloSensor cAMP luminescence, 1 h | Potency, µM (doses to about 115 µM), without a hit: top-dose activation, actives largely listed as activators | 410,000 compounds, 0.075% hits; also: potency is read from the fitted curve at half-maximal effect; nearly all actives have a fitted effect of over 55% in size
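HEK-293-derived GP2 cells expressing PTHR1 and a GloSensor cAMP reporter, 3,000/well, plated overnight, given luciferin plus IBMX (each 0.5 mM as added) for 1 h at 37 °C, then compound for 1 h at 37 °C. Luminescence was read after 15 min at room temperature.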
EPAC1 antagonist: qHTS for Antagonist of cAMP-regulated guanine nucleotide exchange factor 3 (EPAC1): primary screen | 360,000 compounds, 0.14% hits | AID 720709, 2013 | EPAC1 GEF assay, Rap1b-BODIPY-GDP exchange fluorescence | Potency, µM (titrated, usually from 115 µM), without a hit: top-dose activity change, negative = inhibition, most hits filed as inhibitors;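 also: potency is read from the fitted curve at half-maximal effect; plate controls were vehicle for no effect and positive control for full effect; nearly all actives have a fitted effect of over 50% in size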
Target sequence (O95398 whole entry, looked up): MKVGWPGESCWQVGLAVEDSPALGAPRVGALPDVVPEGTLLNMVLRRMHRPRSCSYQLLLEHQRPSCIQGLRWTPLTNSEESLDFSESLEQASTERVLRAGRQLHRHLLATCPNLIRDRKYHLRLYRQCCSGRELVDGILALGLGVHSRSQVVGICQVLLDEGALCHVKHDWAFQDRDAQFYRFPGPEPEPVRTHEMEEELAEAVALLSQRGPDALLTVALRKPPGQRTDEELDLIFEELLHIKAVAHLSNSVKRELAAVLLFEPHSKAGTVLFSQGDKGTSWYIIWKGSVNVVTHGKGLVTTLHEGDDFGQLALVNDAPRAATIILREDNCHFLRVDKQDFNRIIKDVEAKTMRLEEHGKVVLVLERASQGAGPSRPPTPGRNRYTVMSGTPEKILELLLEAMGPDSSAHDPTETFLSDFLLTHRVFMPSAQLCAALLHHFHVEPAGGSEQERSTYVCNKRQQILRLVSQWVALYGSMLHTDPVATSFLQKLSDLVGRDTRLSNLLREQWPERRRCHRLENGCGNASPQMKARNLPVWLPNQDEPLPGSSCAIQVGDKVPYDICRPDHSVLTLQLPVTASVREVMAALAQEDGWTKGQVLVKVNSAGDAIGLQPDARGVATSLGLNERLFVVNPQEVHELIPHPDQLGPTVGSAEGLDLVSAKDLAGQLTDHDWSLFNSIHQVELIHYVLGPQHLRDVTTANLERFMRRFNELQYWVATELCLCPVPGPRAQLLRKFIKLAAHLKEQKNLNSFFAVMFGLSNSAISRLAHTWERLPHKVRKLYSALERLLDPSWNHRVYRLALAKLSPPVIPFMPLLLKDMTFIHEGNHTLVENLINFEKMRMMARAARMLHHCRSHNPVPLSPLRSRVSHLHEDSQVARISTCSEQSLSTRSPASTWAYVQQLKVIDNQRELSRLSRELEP
EPAC1 agonist: qHTS for Agonist of cAMP-regulated guanine nucleotide exchange factor 3 (EPAC1): primary screen; Rap guanine nucleotide exchange factor 3 (Homo sapiens), O95398; EPAC1 agonist qHTS, biochemical assay; response scale: 100% = response to 6.5 mM cAMP; Potency, µM (titrated, usually from 154 µM), for inactives: top-dose activation, actives largely listed as activators; 360,000 compounds, 0.073% hits; also: potency is read from the fitted curve at half-maximal effect; nearly all actives have a fitted effect of over 60% in size
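EPAC1 100 nM, Rap1B–BODIPY-GDP 250 nM, unlabeled GDP 50 uM; compound titration; 5 min RT; kinetic read ex480/em540 at 5-min intervals ×30 min; data normalized to 6.5 mM cAMP agonist control.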
EPAC2 antag: qHTS for Antagonist of cAMP-regulated guanine nucleotide exchange factor 2 (EPAC2): primary screen; Rap guanine nucleotide exchange factor 4 (Homo sapiens), Q8WZA2; 360,000 compounds, 0.18% hits; EPAC2 GEF exchange of Rap1B-BODIPY-GDP, fluorescence; Potency, µM (titrated, usually from 114 µM), without a hit: at the highest dose activity, negative = inhibition, usual class: inhibitors; AID 720708, 2013; also: potency is read from the fitted curve at half-maximal effect; % is scaled to controls: 0 for no effect and ±100 for the full control effect; nearly all actives have a fitted effect of over 45% in size
Numbers without * were called inactive; i = inactive; ? = inconclusive; nt = no result given; ! = a repeat was not active. Compounds with a hit are over-represented: about 0.5% of the library has one in this group of screens. Unless noted, calls follow the shape of the dose curve; as a rule, active = well fitted curve in the direction sought with a large enough effect; inconclusive = small, poorly fitted or top-dose-only effect, or another doubt; inactive = no such curve, though single readings can be large; an effect the other way counts as inactive or inconclusive.

SMILES	EPAC2 ag	TSHR antag	PTHR1 agonist	EPAC1 antagonist	EPAC1 agonist	EPAC2 antag
CC(C)(C)NC(=O)CN(C(=O)CCC(=O)Nc1nccs1)c1cccc(C(F)(F)F)c1	-7%	-5	i	-4%	-15%	-1%
Cc1ccc(-c2ccc(CCC(=O)O)n2-c2ccc(O)cc2)cc1	11%	-2	-28%	-20%	4%	-11%
CC(C)NC(=O)c1sc(=S)n2c1[nH]c(=O)c1ccc(C(=O)NCCc3ccc(Cl)cc3)cc12	-7%	?	-29%	-6%	-2%	?
O=[N+]([O-])c1cc(Cl)cc(/C=N/NC(=S)Nc2ccc(S(=O)(=O)N3CCOCC3)cc2)c1O	-11%	-23	-89%	?	-10%	56µM*
CCCCC#Cc1nc(NC)c2ncn([C@@H]3O[C@H](CO)[C@@H](O)[C@H]3O)c2n1	nt	-8	nt	nt	nt	nt
O=C1c2cccc3c(N4CCCCC4)ccc(c23)C(=O)N1c1cccc(O)c1	100µM*	-5	-35%	59%	?	79%
COc1cccc(CNC(=O)[C@@H]2CCCN2C(=O)[C@@H]2CCCN2S(=O)(=O)c2ccc(OC)c(C)c2)c1	-3%	nt	i	1%	-17%	-8%
COc1ccc(S(=O)(=O)N2CCC[C@H]2C(=O)N2CCC[C@H]2C(=O)NCc2ccccc2)cc1C	1%	nt	i	20%	-10%	47µM*
Nc1nc(SCC(=O)Nc2cc(Cl)ccc2Cl)n[nH]1	13%	-24	-2%	-4%	-2%	2%
Cc1cccc(NC(=O)CN2C(=O)S/C(=C\c3ccc(O)c([N+](=O)[O-])c3)C2=O)c1	-4%	-33	-13%	?	-6%	-18%
Cc1ccccc1NC(=O)CSc1nc(N)c(C#N)c(-c2cccs2)c1C#N	-1%	-18	-11%	10%	-17%	11%
CC(=O)OCCn1c2nc(=O)[nH]c(=O)c-2nc2cc(C)c(C)cc21	100µM*	35	i	i	50µM*	i
N[C@@H](Cc1cc(I)c(Oc2ccc(O)c(I)c2)c(I)c1)C(=O)O	-3%	0	?	50µM*!	-23%	?
